Assay results reported in PubChem BioAssay (NCI).
Compounds without any hit were thinned out: in the full panel of roughly 83,000, 20% have a hit.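 Compound tested at a single concentration for 48 hours in 96-well plates; a percent growth value below 10 was scored as active.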 Activity calls are given as the source filed them.

Key:
Test in all cases: NCI-60 one-dose screen, 48 h (100 = growth as untreated, 0 = no growth, -100 = all killed)
Details in all cases: 10 µM unless noted
[1] = test system: SK-MEL-2 melanoma
[2] = test system: EKVX NSCLC
[3] = test system: SN12C renal
[4] = test system: UO-31 renal
[5] = test system: TK-10 renal
[6] = test system: ACHN renal
[7] = test system: CAKI-1 renal
[8] = test system: A498 renal
[9] = test system: CCRF-CEM leukemia
[10] = test system: RPMI-8226 leukemia
[11] = test system: OVCAR-8 ovarian
[12] = test system: OVCAR-5 ovarian
[13] = test system: OVCAR-4 ovarian
[14] = test system: SK-OV-3 ovarian
[15] = test system: IGROV1 ovarian
[16] = test system: OVCAR-3 ovarian
[17] = test system: HS 578T breast
[18] = test system: NCI/ADR-RES ovarian
[19] = test system: MOLT-4 leukemia
[20] = test system: SR leukemia

Measured: growth

COc1cc2nc(Cl)nc(Nc3cccc(C4=Nc5c(N)nc(N)nc5NC(c5ccc(F)cc5)C4)c3)c2cc1OC (centres undefined)
active: [9] 5.4% | [10] -3.6%
inactive: [1] 86% | [2] 89.6% | [3] 81.9% | [4] 91.8% | [5] 112% | [6] 97.3% | [7] 88.8% | [8] 77.9% | [11] 51.6% | [12] 107% | [13] 96.6% | [14] 117% | [15] 80.8% | [16] 61% | [17] 86.1% | [18] 80%

Cn1ccnc1C(=O)/C=C/c1ccc(CNC(=O)c2c(F)c(F)c(F)c(F)c2F)cc1
inactive: [1] 99.4% | [2] 93.2% | [3] 44.5% | [4] 79.7% | [5] 79.2% | [6] 47.9% | [7] 76% | [8] 83.3% | [19] 23% | [20] 12.8% | [11] 90.1% | [12] 94.9% | [13] 95.4% | [14] 105% | [15] 31.7% | [16] 14.8% | [17] 86.9% | [18] 49.1%
active: [10] 9.9%

N#Cc1cccc(CN2CCc3ncn(Cc4ccc(Cl)cc4)c(=O)c3C2)c1
active: [8] 4.83%
inactive: [1] 28.6% | [2] 23.7% | [3] 15.9% | [4] 26% | [5] 38.1% | [6] 29.8% | [7] 10.7% | [9] 35.9% | [10] 22.4% | [11] 24.3% | [12] 23.8% | [13] 16.5% | [14] 22.8% | [15] 44.1% | [17] 35.9% | [18] 14.7%

Cn1cc(-c2nnc(N)nc2-c2c[nH]c3ccc(F)cc23)c2cc(F)ccc21
inactive: [1] 97.1% | [2] 89.1% | [3] 81.3% | [4] 57.1% | [5] 121% | [6] 47.7% | [7] 76.4% | [8] 86.3% | [19] 23.5% | [20] 41.1% | [10] 65.6% | [11] 90.3% | [12] 109% | [13] 98.4% | [14] 88.4% | [15] 35.7% | [17] 84.1% | [18] 86.7%

Nc1nc(Nc2ccccc2SSc2ccccc2Nc2nc(N)nc(-c3ccc4ccccc4c3)n2)nc(-c2ccc3ccccc3c2)n1
active: [4] -19.1% | [20] -25.5%
inactive: [1] 99.4% | [2] 44.7% | [3] 70% | [5] 117% | [6] 69.5% | [7] 35% | [8] 94% | [19] 62.5% | [10] 84.3% | [11] 84.4% | [12] 99.3% | [13] 83.9% | [14] 112% | [15] 47.6% | [16] 106% | [17] 86.2% | [18] 19.5%

COc1ccccc1-n1cc(C#N)c(N)c1C(=O)c1ccc(Br)cc1
inactive: [1] 70.4% | [2] 85.4% | [3] 82.7% | [4] 73% | [5] 111% | [6] 98.9% | [7] 68.8% | [9] 68.3% | [19] 61.4% | [20] 40.3% | [10] 92.4% | [11] 90.7% | [12] 94.4% | [13] 96.8% | [14] 88.7% | [15] 67.8% | [16] 73.3% | [17] 78.4% | [18] 42.6%

CCOC(=O)C(=O)CC(=O)N1C(=S)NC(=O)C1CC(C)C (centres undefined)
inactive: [1] 111% | [2] 98.2% | [3] 97.6% | [4] 84% | [5] 106% | [6] 103% | [7] 102% | [8] 98.6% | [19] 108% | [20] 112% | [10] 107% | [11] 101% | [12] 98.5% | [13] 102% | [14] 122% | [15] 97.5% | [16] 112% | [17] 111% | [18] 95.3%

O=C(Nc1ccc(Br)cc1)Nc1nc2ccc([N+](=O)[O-])cc2s1
inactive: [9] 10.9% | [12] 19.4% | [15] 21.8%
active: [1] -22.7% | [2] 9.52% | [3] 4.21% | [4] 5.94% | [5] -2.48% | [6] 3.61% | [7] -2.25% | [19] 3.2% | [20] -27.9% | [10] -35% | [11] 8.82% | [13] -10.6% | [14] -5.7% | [16] -5.56% | [17] -3.63% | [18] 3.27%

CS(=O)(=O)Nc1cc(-c2ccc3ncc(C#N)c(N[C@H](CO)c4ccccc4)c3c2)cnc1Cl
inactive: [1] 10.3% | [2] 66.9% | [3] 31.1% | [4] 43.4% | [5] 34.8% | [6] 81.4% | [7] 33.3% | [19] 14.7% | [20] 20.7% | [10] 64.2% | [11] 56.2% | [12] 74.1% | [13] 54% | [14] 81.1% | [16] 24% | [17] 13.7% | [18] 97.8%
active: [8] 7.35% | [15] 3.75%

COc1cc(OC)cc(C(=O)Nc2sc3c(c2C(N)=O)CCC(=O)C3)c1
active: [10] 1.86% | [13] 9.16%
inactive: [1] 86.8% | [2] 89% | [3] 50.9% | [4] 67.5% | [5] 66.5% | [6] 38.6% | [7] 10.6% | [8] 82.6% | [11] 42.1% | [12] 48.3% | [14] 106% | [15] 48.8% | [16] 14.8% | [17] 23.7% | [18] 53.9%

Nc1ncc(-c2ccc3ncnc(N4CCc5cc(F)c(Cl)cc54)c3c2)cn1
active: [2] -9.64% | [4] 7.96% | [5] -15% | [7] -9.07% | [8] -80.7% | [19] -20.9% | [10] -14.7% | [15] -11.2% | [17] -12.8%
inactive: [1] 17.1% | [3] 17.9% | [6] 13.4% | [20] 18% | [11] 33.5% | [12] 19.8% | [13] 31.7% | [14] 20.5% | [18] 38.4%

CNC(=O)c1cc(-n2ccc3cc(NC(=O)Nc4ccc(N5CCOCC5)c(C(F)(F)F)c4)ccc32)ccn1
inactive: [1] 68.8% | [2] 65.4% | [3] 55.3% | [4] 35.2% | [5] 61.3% | [6] 56.9% | [7] 41.3% | [8] 70.7% | [19] 13.8% | [11] 60.6% | [12] 65.1% | [13] 40.6% | [14] 102% | [15] 32.3% | [16] 76.4% | [17] 32.2% | [18] 47.9%
active: [20] 9.16% | [10] -26.7%

CN1CCN(Cc2ccc(NC(=O)c3cncc(C#Cc4cnc5ccc(NCCCO)nn45)c3)cc2C(F)(F)F)CC1
inactive: [3] 15.6% | [18] 74.1%
active: [1] -90.8% | [2] -3.09% | [4] -1.42% | [5] -28.7% | [6] 3.14% | [7] -1.99% | [8] -98.8% | [19] 8.92% | [20] -15.6% | [10] -36.9% | [11] -8.06% | [12] 4.78% | [13] -19.9% | [14] -47.5% | [15] 9.68% | [17] -26.5%

COc1ccc(C2c3sc4c(C)cccc4c3Oc3nc(CC(=O)Nc4ccccc4)[nH]c(=O)c32)cc1 (centres undefined)
inactive: [1] 92.8% | [2] 47.1% | [3] 79.1% | [4] 46.7% | [5] 141% | [6] 92.9% | [7] 46% | [8] 70.6% | [19] 101% | [10] 89.5% | [11] 99.8% | [12] 88.7% | [13] 65% | [14] 85.8% | [15] 47.9% | [17] 87.8% | [18] 38.7%

O=C1[C@@H]2Cc3c([nH]c4ccccc34)[C@H](c3c(Cl)cccc3Cl)N2C(=O)CN1C1CCN(CC2CCCCC2)CC1
active: [20] -0.527%
inactive: [1] 105% | [2] 90.7% | [3] 61.4% | [4] 69.7% | [5] 139% | [6] 51.3% | [7] 76.7% | [8] 87.1% | [19] 19.5% | [10] 38.4% | [11] 88.1% | [12] 93.4% | [13] 90.2% | [14] 123% | [15] 58.4% | [16] 20.3% | [17] 18.7% | [18] 74.9%

O=S(=O)(NC1c2ccccc2C[C@H]1O)c1ccc(Cl)cc1Cl (some centres undefined)
inactive: [1] 101% | [2] 98.8% | [3] 96.8% | [4] 68.7% | [5] 119% | [6] 96.2% | [7] 82.4% | [8] 103% | [10] 107% | [11] 98.4% | [12] 102% | [13] 97.4% | [14] 97.3% | [15] 99.2% | [17] 93.7%

CCc1nn2c(C)cc(C)nc2c1Cc1ccc(/C=C/CN2CCN(CCOCCOCCN3CCN(C/C=C/c4ccc(Cc5c(CC)nn6c(C)cc(C)nc56)cc4)CC3)CC2)cc1
inactive: [1] 79.4% | [2] 46.6% | [3] 31.4% | [5] 103% | [8] 69.7% | [11] 19.1% | [12] 28.2% | [13] 25.9% | [14] 85.2% | [18] 23.2%
active: [4] -95.9% | [6] 1.5% | [7] -16.2% | [19] -17.6% | [20] -30.9% | [10] -41.9% | [15] 4.6% | [16] -60.4% | [17] -39.4%
